Compound activity: PubChem BioAssay, National Center for Advancing Translational Sciences (NCATS)
Rows were chosen to be rich in hits. Some 3.1% of all compounds tested hit in one or more screens of this group.
TexasRed fluor = Total Fluorescence Counterscreen for Inhibitors of the Interaction of Thyroid Hormone Receptor and Steroid Receptor Coregulator 2 | TRb/SRC2 Texas Red total fluorescence interference | Potency, µM (top dose mostly 106 µM), for inactives: at the highest dose fluorescence change, negative = quenching | actives 0.29% (n = 280,000); active = well fitted curve in either direction with a large enough effect; inconclusive = small, poorly fitted or top-dose-only effect
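Human TRb ligand-binding domain at 0.6 uM with 20 nM Texas Red SRC2 peptide in Tris buffer containing 1 uM T3 and 5% DMSO, incubated with compound 5 h at ambient temperature. Total fluorescence (555/632 nm) calculated as parallel + 2 × perpendicular.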
Tau fibril FP = qHTS for Inhibitors of Tau Fibril Formation, Fluorescence Polarization; Microtubule-associated protein tau (Homo sapiens), P10636; K18 P301L tau heparin fibrillization, Alexa594 FP, 6 h; Potency, µM (doses to about 57.7 µM), without a hit: at the top dose activity, negative = inhibition, usual class: inhibitors; actives 0.39% (n = 280,000); AID 1468, 2008; note: nearly all actives have a fitted effect of over 55% in size
Target sequence (P10636 561-689 P618L limits assumed): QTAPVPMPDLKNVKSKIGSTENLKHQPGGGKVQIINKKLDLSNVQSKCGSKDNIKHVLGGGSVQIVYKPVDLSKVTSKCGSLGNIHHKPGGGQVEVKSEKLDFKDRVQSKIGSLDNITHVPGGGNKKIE
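Steps: dispense K18 P301L tau (15 uM plus 0.24 uM Alexa 594 tracer, final) in pH 7 sodium acetate; add compound; add heparin (20 uM final); incubate 6 hr, 37 C; add ThT (30 uM final); after 1 hr ambient, read FP.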
TRb-SRC2 inh = qHTS for Inhibitors of the Interaction of Thyroid Hormone Receptor and Steroid Receptor Coregulator 2 | Thyroid hormone receptor beta (Homo sapiens), P10828 | TRbeta-SRC2 peptide binding, fluorescence polarization; receptor liganded with 1 µM T3 | Potency, µM (highest dose often 106 µM), without a hit: at the top dose activity change, negative = inhibition, actives largely listed as inhibitors | actives 0.065% (n = 280,000);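 note: plate controls were bound peptide for no effect and peptide without receptor for full effect; nearly all actives have a fitted effect of over 50% in size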
Target sequence (P10828 whole entry, looked up): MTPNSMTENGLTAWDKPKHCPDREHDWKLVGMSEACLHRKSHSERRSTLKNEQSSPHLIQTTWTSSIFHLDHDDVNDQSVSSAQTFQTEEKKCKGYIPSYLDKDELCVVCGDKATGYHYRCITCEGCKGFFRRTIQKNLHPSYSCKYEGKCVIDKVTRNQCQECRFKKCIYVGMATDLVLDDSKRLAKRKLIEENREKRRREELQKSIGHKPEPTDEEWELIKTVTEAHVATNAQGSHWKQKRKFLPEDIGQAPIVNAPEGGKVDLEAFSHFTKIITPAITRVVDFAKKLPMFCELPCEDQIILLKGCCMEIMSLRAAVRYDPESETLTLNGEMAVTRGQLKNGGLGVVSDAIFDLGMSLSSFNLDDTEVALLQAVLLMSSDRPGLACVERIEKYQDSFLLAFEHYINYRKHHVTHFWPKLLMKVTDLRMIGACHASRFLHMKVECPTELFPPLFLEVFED
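Read-out is fluorescence polarization (555 nm excitation, 632 nm emission) of a Texas Red SRC2 coactivator peptide; loss of signal reflects blocked binding to human TRb ligand-binding domain in the presence of 1 uM T3.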
Tau ThT inhib = qHTS for Inhibitors of Tau Fibril Formation, Thioflavin T Binding; Microtubule-associated protein tau (Homo sapiens), P10636; recombinant tau K18 P301L, heparin-induced fibrillization, ThT fluorescence; Potency, µM (highest dose often 57.4 µM), inactives show at the top dose activity, negative = inhibition, most hits filed as inhibitors; actives 2.1% (n = 270,000); note: nearly all actives have a fitted effect of over 55% in size
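ThT emission at 510 nm, taken 1 hr after adding 30 uM dye, quantifies aggregates formed when 20 uM heparin acts on human tau K18 P301L for 6 hr at 37 C.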
Tau fluor cs = Counterscreen qHTS for Inhibitors of Tau Fibril Formation, Fluorescence Polarization; AID 1463, 2008; actives 0.93% (n = 280,000); tau K18 P301L Alexa594 fluorescence, heparin fibrillization; Potency, µM (titrated, usually from 57.7 µM), without a hit: at the highest dose activity change, negative = decrease; note: nearly all actives have a fitted effect of over 55% in size
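Human tau K18 P301L (15 uM unlabeled, 0.24 uM Alexa 594-labeled) in 100 mM sodium acetate pH 7 with 20 uM heparin, 6 hr at 37 C. ThT 30 uM added, 1 hr ambient; Alexa 594 FP and total fluorescence read at 555/632 nm.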
* = called active by the depositor; ? = inconclusive; · = not tested or not shown; [ ] = dose if it differs, or a comment. Unless noted, calls come from the whole dose curve; as a rule, active = well fitted curve in the direction sought with a large enough effect; inconclusive = small, poorly fitted or top-dose-only effect, or another doubt; inactive = no such curve, though single readings can be large; an effect the other way counts as inactive or inconclusive. Unless noted, % is set by controls: 0 for no effect and ±100 for the full control effect; potency is the fitted concentration of half-maximal effect.

SMILES | TexasRed fluor | Tau fibril FP | TRb-SRC2 inh | Tau ThT inhib | Tau fluor cs
Cc1ccc(OCCNc2cc(N3CCN(CCO)CC3)ccc2[N+](=O)[O-])cc1C | -2% | -8% | 6% | 16µM* | ?
CCOC(=O)c1c(NC(=O)c2ccco2)n(C2CCCCC2)c2nc3ccccc3nc12 | 1% | ? | ? | 18µM* | -29%
Cn1c(=O)oc2cc(S(=O)(=O)N3CCCC(C(=O)NCc4ccc(F)cc4)C3)ccc21 (stereo unspecified) | -5% | -10% | 2% | 0% | -12%
O=C(NCCc1c[nH]c2ccccc12)Nc1ccccc1C(F)(F)F | -4% | ? | 6% | -8% | ?
O=C(Nc1ccc2nsnc2c1)N1CCCCCC1 | -1% | 10% | -3% | -10% | 0%
CC(O)C(NS(=O)(=O)c1ccc(Cl)cc1)C(=O)OCC(=O)c1c[nH]c2ccccc12 (stereo unspecified) | -2% | -7% | 4% | 1% | -15%
CC/C(=N\Nc1ccccc1[N+](=O)[O-])c1ccc(O)cc1 | -6% | -11% | -10% | 1.8µM* | 4.5µM*[quencher]
O=C(Nc1cccc(Br)c1)N1CCC(CN2CCCCCC2)CC1 | ? | ? | -6% | ? | -14%
Fc1ccc(Nc2nc(-c3ccncc3)cs2)cc1 | -5% | 6% | 7% | ? | -19%
Cc1cccc(CSc2nc3c(cc2C#N)CCC3)c1 | 3% | -3% | 3% | 0% | -5%
O=C1C=CC(=O)N1CCCCCCN1C(=O)C=CC1=O | -1% | 25µM* | -3% | ? | -21%
CCOc1cc(C2C(C(=O)OC)=C(C)NC3=C2C(=O)c2ccccc23)cc(Cl)c1O (stereo unspecified) | -6% | ? | 5% | ? | 7.9µM*[quencher]
S=C(Nc1ccc(Cl)cc1)NC1CCCCC1 | 0% | -4% | -1% | -10% | -30%
COc1ccc(-n2nc(C(=O)N(C)c3cc(Cl)ccc3OC)c3c4ccccc4n(C)c3c2=O)cc1 | -2% | -15% | 2% | -5% | -16%
CCOC(=O)CNC(=O)Cn1nc(N2CCN(c3ccccc3)CC2)ccc1=O | -2% | -2% | 12% | -13% | -10%
COc1ccc(NC(=O)CSc2nc3c(c(-c4cccs4)c2C#N)CN(C)CC3)cc1OC | -3% | ? | -1% | 25µM* | 25µM*[quencher]
COc1cc(OC)c(NC(=O)Cc2c(C(=O)O)c(C)cn2C)cc1Cl | 0% | 9% | 1% | 3% | 5%
Cc1ccc(NC(=O)C2CCCN(c3ncnc4onc(C)c34)C2)c(Cl)c1 (stereo unspecified) | 0% | -7% | 4% | -6% | -12%
O=c1cc(-c2ccc(O)c(O)c2)oc2ccccc12 | -23% | ? | 8% | 18µM* | ?
Cc1ccc(OC(=O)c2ccc(N3CCOCC3)c([N+](=O)[O-])c2)cc1 | -2% | -1% | 0% | 10µM* | ?
Cc1cc(C)c2nc3sc(C(=O)N4CCOCC4)c(N)c3cc2c1 | -6% | 10% | 5% | ? | ?
O=C(N/N=C/c1ccc(-c2ccc([N+](=O)[O-])cc2)o1)C(O)c1ccccc1 (stereo unspecified) | -7% | 6% | -13% | 16µM* | ?
Cc1ccc(N2C(N)=C(C#N)C(c3cccs3)C3=C2CC(C)(C)CC3=O)cc1 (stereo unspecified) | 0% | -18% | 3% | 25µM* | -25%
Cc1cc(-n2c(C)nc3ccccc3c2=O)ccc1NC(=O)C(F)(F)F | 0% | -7% | -11% | -13% | -16%
C=CCNC(=S)N/N=C/c1ccc(-c2ccc(OC)cc2)o1 | -1% | 9% | 1% | ? | 20µM*[quencher]
SMILES | TexasRed fluor | Tau fibril FP | TRb-SRC2 inh | Tau ThT inhib | Tau fluor cs
Nc1c(N2CCCC2)cc(Cl)c2nonc12 | -2% | ? | ? | 2.8µM* | -24%
O=C(/C=C/c1ccccc1)c1ccc(O)cc1O | -7% | ? | ? | ? | -25%
Cc1cccc(C)c1OCc1nnc(NC(=O)CSc2ccc(Cl)cc2)s1 | -2% | ? | 6% | 2% | -3%
COC(=O)Cn1c(=O)c2c(nc3n2CCN3c2cccc(C)c2)n(C)c1=O | 6% | -6% | 11% | ? | -11%
COc1cc(/C=N/N2C(=O)CSC2=S)cc(Br)c1O | ? | ? | ? | 13µM* | ?
N#CC1=C(N)NC(SCC(=O)O)=C(C#N)C12CCCC2 | 0% | -3% | -12% | ? | -13%
O=C(COc1ccc(C(=O)O)cc1)Nc1cccc(C(F)(F)F)c1 | -1% | 8% | -5% | 1% | -5%
Fc1ccc(F)c(C2=NNC(=Nc3ccccc3F)SC2)c1 | 0% | -7% | -6% | -7% | -16%
CC(=O)/C(=N/Nc1ccccc1Cl)Sc1nnc(C(O)c2ccccc2)n1-c1ccccc1 (stereo unspecified) | 0% | 0% | 6% | -15% | 1%
CC1(C)CC(=O)C(CC2=C(O)CC(C)(C)CC2=O)=C(O)C1 | -5% | 40µM* | -4% | 16µM* | -23%
COc1ccc2c(c1)OC/C(=C/c1ccc(OC)c(OC)c1)C2=O | 2% | -6% | -9% | 11µM* | ?
N#Cc1c(Nc2ccc(Cl)cc2)s[nH]c1=O | 1% | 20µM* | 2% | · | -20%
Cc1ccccc1-n1sc2cc(F)ccc2c1=O | -1% | 25µM* | -4% | 10µM* | -14%
COc1cc(OC)c(NC(=O)c2ccco2)cc1Cl | 0% | -3% | -2% | -5% | -9%
Cc1cc(C)n(CC(O)Cn2c3ccc(Cl)cc3c3cc(Cl)ccc32)c(=O)n1 (stereo unspecified) | -1% | -5% | 8% | -9% | -23%
Cc1ccc(NCC(=O)N/N=C/c2cc(O)ccc2[N+](=O)[O-])cc1 | -4% | 3% | -3% | 14µM* | -27%
CCN(CC)c1ccc(/C=N/Nc2ccccc2)c(O)c1 | 10% | ? | -21% | 25µM* | ?
Cc1cc(N=Cc2c(O)ccc3ccccc23)no1 | ? | ? | 50µM* | 22µM* | ?
CCOc1cc(C(=O)Nc2ccc(-c3nc4ccccc4s3)cc2Cl)cc(OCC)c1OCC | -2% | ? | -6% | -4% | ?
CO[Si](CCCNCCN)(OC)OC | 0%[201 µM] | · | -2%[201 µM] | · | ·
